This is a sample that favours compounds with a hit; in the whole collection about 3.5% have one here.
TEAD-YAP inh – TEAD-YAP interaction inhibition; HEK-TIYL cells, TEAD-Gal4/YAP UAS-luciferase luminescence; actives 1.4% (n = 640,000); inhibition, % at 9.12 µM; in the data active = inhibition above about 32%;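 also: 0% = median of test compound wells and 100% = reference inhibitor wells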
GPR151 ag – activators of human GPR151 | PathHunter beta-arrestin GPR151 cells, luminescence | activation, % at 11.2 µM | actives 1% (n = 650,000) | AID 1508602; in the data active = activation above about 4.9%;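 also: 0% = median of compound wells and 100% = cells with positive control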
FBW7 activator – human FBW7 E3 ligase activation, primary screen. Q969H0. AlphaScreen FBW7–phospho-cyclin E peptide binding, activator screen. normalized activity (activation), % at 26.1 µM. actives 0.13% (n = 650,000); in the data active = normalized activity above about 1.9%;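 also: purified mutant Fbw7 with reduced substrate affinity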
Target sequence (Q969H0 whole entry, looked up): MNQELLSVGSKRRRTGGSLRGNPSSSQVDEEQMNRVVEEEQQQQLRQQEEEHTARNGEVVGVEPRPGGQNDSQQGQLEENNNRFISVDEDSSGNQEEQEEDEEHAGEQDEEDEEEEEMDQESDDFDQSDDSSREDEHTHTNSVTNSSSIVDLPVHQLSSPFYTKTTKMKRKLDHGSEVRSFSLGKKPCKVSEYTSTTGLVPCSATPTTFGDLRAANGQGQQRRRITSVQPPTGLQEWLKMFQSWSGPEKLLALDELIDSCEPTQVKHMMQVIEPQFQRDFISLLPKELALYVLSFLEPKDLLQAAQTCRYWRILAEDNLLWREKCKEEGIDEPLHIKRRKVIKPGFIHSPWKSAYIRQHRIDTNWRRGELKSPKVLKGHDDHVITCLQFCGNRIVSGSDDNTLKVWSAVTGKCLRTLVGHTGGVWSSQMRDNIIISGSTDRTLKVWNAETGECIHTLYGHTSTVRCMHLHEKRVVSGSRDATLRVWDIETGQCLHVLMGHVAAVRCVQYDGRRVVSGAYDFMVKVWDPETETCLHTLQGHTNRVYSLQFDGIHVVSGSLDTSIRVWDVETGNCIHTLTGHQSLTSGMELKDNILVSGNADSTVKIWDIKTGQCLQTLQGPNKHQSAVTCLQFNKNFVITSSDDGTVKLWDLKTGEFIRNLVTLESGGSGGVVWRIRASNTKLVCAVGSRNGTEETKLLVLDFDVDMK
MITF primary – inhibitors of human MITF | O75030 | AlphaScreen MITF homodimerization, bead proximity signal | inhibition, % at 2.6 µM | actives 0.91% (n = 650,000); in the data active = inhibition above about 50%;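 also: 0% = vehicle wells with protein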
Starred values were filed as active, the others as inactive.

SMILES | TEAD-YAP inh | GPR151 ag | FBW7 activator | MITF primary
COc1ccccc1NC(=O)c1ccc(OC(=S)N(C)C)cc1 | -19.9 | -1.1 | 2.3* | 20.2
CC(NC(=O)CCCCCN1C(=O)c2cccc([N+](=O)[O-])c2C1=O)c1ccccc1 (configuration not stated) | 13.4 | -0.9 | -0.2 | -10.1
O=C1NC(=S)N(c2ccccc2)C(=O)/C1=C\c1ccc([N+](=O)[O-])o1 | 4.6 | -1.1 | -0.3 | 80.1*
COC(=O)c1ccc(CSCC(=O)c2cc(C)n(CC3CCCO3)c2C)cc1 (configuration not stated) | 36.8* | 2.1 | -0.3 | 0.6
Cc1ccc(S(=O)(=O)NC(=O)Nc2ccc(I)cc2)cc1 | -3.6 | 0.2 | -0.1 | -17.0
O=C(NCCCn1ccnc1)NC(C(F)(F)F)C(F)(F)F | 5.4 | 0.6 | 0.1 | -0.1
Fc1ccc(Cn2cc(/C=N/n3cnnc3)c3ccccc32)cc1 | -2.2 | -1.6 | 0.8 | 18.1
COC(=O)c1c(NC(=O)c2ccc([N+](=O)[O-])c(C)c2)sc(C)c1C | -7.7 | 0.2 | -0.2 | 3.1
O=C(c1ccco1)N1CCN(c2ncc(-c3cccnc3)n3ccnc23)CC1 | -70.5 | 1.3 | 2.3* | -24.3
CCOCCC(=O)Nc1ccc2c(c1)OCCO2 | 39.1* | -2.1 | -0.1 | 8.1
C[C@@H]1CN(C(=O)c2nc3sccn3c2CNCCOc2cccnc2)C[C@H](C)O1 | 2.7 | 1.5 | -0.2 | 0.2
O=C(Oc1ccc(Oc2ccc(OC(=O)c3ccco3)cc2)cc1)c1ccco1 | -0.2 | 0.1 | 0.0 | -0.5
Cc1ccc2nc(-c3ccccc3)cn2c1 | 98.0* | -10.2 | 0.7 | -3.5
CC1C(=N)N(c2nc(N(C)C)nc(N(C)C)n2)CC1=O (configuration not stated) | 3.7 | -0.6 | -0.1 | 3.2
CCOc1cc(C(NC(=O)CC)c2cc([N+](=O)[O-])c3cccnc3c2O)ccc1O (configuration not stated) | -6.0 | 0.4 | -0.5 | 53.5*
CCN(C)c1ccc(/C=C2/C(=O)NN(c3ccc(I)cc3)C2=O)cc1 | 3.2 | -0.6 | 0.1 | -0.7
O=C(O)c1ccc2c(c1)C1C=CCC1C(c1ccc([N+](=O)[O-])cc1)N2 (configuration not stated) | 15.1 | -2.2 | -0.3 | 84.0*
CC(C)c1cc(C(=O)NCc2ccco2)nn1-c1nc2ccccc2s1 | 78.2* | 0.6 | -0.1 | -1.7
CC(C)(C)c1ccc(C(=O)Nc2ccc(NC(=O)c3ccc(F)cc3)cc2)cc1 | 0.4 | 0.3 | 0.0 | 8.0
COc1ccc(C(=O)Nn2c(SCC(=O)NCCc3ccc(OC)c(OC)c3)nc3ccccc3c2=O)cc1 | 78.2* | -0.4 | 0.2 | 28.3
CCCNc1cc(N2CCCC2CO)ncn1 (configuration not stated) | -5.6 | 0.5 | 0.0 | 4.8
CCOC(=O)CSc1ncnc2c1c(-c1ccccc1)cn2-c1ccc(F)cc1 | -1.9 | 0.5 | 0.2 | 19.1
CC1(C)CC(NC(=O)C(=O)Nc2ccc(F)cc2)CC(C)(C)N1 | -1.6 | 0.5 | 0.2 | -7.7
C=CCOc1ccc(/C=C2\SC(=S)N(C)C2=O)cc1 | -0.9 | -0.7 | 0.3 | 10.1
Cc1ccccc1NC(=O)/C(Cl)=C(\Cl)S(=O)(=O)C(C)C | 51.8* | -0.7 | 0.2 | -14.5
SMILES | TEAD-YAP inh | GPR151 ag | FBW7 activator | MITF primary
Cc1ccccc1/C=C1\SC(=Nc2ccccc2Cl)NC1=O | 45.1* | -0.1 | -0.1 | -3.0
OCCNc1nc(-c2ccc(N3CCOCC3)nc2)nc2c1ncn2-c1ccccc1 | 61.4* | -1.0 | 0.0 | 4.8
CC1(C)Cc2nc3sc4c(SCC(=O)O)ncnc4c3cc2CO1 | 47.0* | -0.9 | 0.1 | 4.0
COC(=O)C1=C(C)N(C)C(=O)/C1=C\c1ccc(Cl)cc1 | -7.5 | 0.0 | 0.0 | -13.4
CC1(C)OC(=O)C(=C/C=C/c2ccco2)C(=O)O1 | 9.2 | -0.5 | -0.1 | 71.5*
CCS(=O)(=O)N1CCN(Cc2ccc(OC)cc2)CC1 | 5.6 | 0.2 | -0.1 | 37.6
CCOc1cc(CN2CCN(C(=O)c3cccc(F)c3)CC2)ccc1OC | 6.5 | 0.9 | 0.0 | 46.9
Cc1ccc(C(=O)Nc2ccc3c(c2)OCO3)cc1 | 44.3* | -4.6 | 0.0 | 7.7
O=C(O)c1ccc2c(c1)C1C=CCC1C(c1ccccc1F)N2 (configuration not stated) | 4.0 | 0.5 | -0.2 | 56.0*
COc1cc(Nc2nc(-c3ccc(C(N)=O)cc3)nc3c2ncn3Cc2ccc(C(F)(F)F)cc2)cc(OC)c1OC | 52.9* | 0.7 | 0.1 | 3.2
CN1CCN(c2cc(NCc3ccco3)c3c4c(onc24)-c2ccccc2C3=O)CC1 | -11.8 | 0.2 | -1.1 | 56.1*
Cc1cc(N2CCOCC2)c(F)cc1C(C)(O)C#Cc1ccccc1 (configuration not stated) | -2.2 | 0.7 | 0.1 | 5.7
COc1ccc2nc(C)cc(Nc3ccccc3OC)c2c1 | 17.1 | -0.9 | 0.7 | 19.2
C=CCOc1ccc(/C=N/NC(=O)C(=O)Nc2cccc(C(F)(F)F)c2)cc1OC | 10.6 | -1.0 | 0.5 | -1.1
COc1ccc(OC)c(-n2c(C)cc(/C=C3/C(=N)N4C=CSC4=NC3=O)c2C)c1 | 28.5 | 0.5 | -0.1 | -4.4
CC(C)N(CCNc1nc(Nc2ccc3ncccc3c2)nc2c1ncn2-c1ccsc1)C(C)C | 44.4* | -2.1 | -0.2 | 10.0
